Assay results published in PubChem BioAssay (EPA / NIEHS).
Records with an inconclusive call do not appear. The source made the active and inactive calls. Rule for the calls: active = hit-call score of the fitted dose curve at least 0.9, where 1 is the maximum; inconclusive = response in the unintended direction; inactive = score below 0.9.

These compounds were tested against human Ephrin type-A Receptor 1 (EphA1), EPHA1 (gene 2041) (UniProt P21709) (assay: NVS_ENZ_hEphA1: NovaScreen (NVS) Enzymatic Assay for human Ephrin type-A Receptor 1 (EphA1) (AID 2283158)).
Sequence of human Ephrin type-A Receptor 1 (EphA1), EPHA1 (gene 2041) (P21709 whole entry, looked up): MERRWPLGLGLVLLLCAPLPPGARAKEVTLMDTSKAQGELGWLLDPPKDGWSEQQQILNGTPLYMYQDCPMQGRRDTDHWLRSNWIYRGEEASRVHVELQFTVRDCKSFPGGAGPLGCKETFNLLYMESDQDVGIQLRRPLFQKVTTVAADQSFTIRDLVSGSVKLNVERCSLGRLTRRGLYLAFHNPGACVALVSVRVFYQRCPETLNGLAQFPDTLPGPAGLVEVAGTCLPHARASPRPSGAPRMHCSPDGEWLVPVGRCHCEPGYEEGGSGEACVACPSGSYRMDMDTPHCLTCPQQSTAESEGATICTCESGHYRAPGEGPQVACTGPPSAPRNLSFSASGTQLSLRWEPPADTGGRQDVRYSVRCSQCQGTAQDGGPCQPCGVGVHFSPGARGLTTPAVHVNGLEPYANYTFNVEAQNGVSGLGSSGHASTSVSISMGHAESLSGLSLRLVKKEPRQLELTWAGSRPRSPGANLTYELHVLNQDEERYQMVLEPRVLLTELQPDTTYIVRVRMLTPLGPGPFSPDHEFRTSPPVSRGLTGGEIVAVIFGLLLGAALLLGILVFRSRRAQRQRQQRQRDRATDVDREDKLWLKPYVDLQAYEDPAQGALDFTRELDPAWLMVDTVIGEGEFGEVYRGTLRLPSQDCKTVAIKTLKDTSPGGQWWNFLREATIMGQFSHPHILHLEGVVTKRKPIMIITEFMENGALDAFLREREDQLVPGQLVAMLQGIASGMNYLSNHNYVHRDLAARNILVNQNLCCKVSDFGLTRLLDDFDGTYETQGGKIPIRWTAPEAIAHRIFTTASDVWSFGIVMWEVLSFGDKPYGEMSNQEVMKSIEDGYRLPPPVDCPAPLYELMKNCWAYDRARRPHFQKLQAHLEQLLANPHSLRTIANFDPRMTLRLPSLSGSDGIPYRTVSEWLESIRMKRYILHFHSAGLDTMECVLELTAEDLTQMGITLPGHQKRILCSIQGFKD
Protocol: NVS_ENZ_hEphA1 is a biochemical, single-readout assay that uses extracted gene-proteins in a cell-free assay. Measurements were taken 1 hour after chemical dosing in a 384-well plate.NVS_ENZ_hEphA1 is one of one assay component(s) measured or calculated from the NVS_ENZ_hEphA1 assay. It is designed to make measurements of enzyme activity, a form of enzyme reporter, as detected with fluorescence intensity signals by Fluorescence and electrophoretic mobility shift technology.Data from the assay component NVS_ENZ_hEphA1 was analyzed into 1 assay endpoint. This assay endpoint, NVS_ENZ_hEphA1, was analyzed in the positive analysis fitting direction relative to DMSO as the negative control and baseline of activity. Using a type of enzyme reporter, loss-of-signal activity can be used to understand changes in the enzymatic activity as they relate to the gene EPHA1. Furthermore, this assay endpoint can be referred to as a primary readout, because this assay has produced multiple assay endpoints where this one serves a enzymatic activity function. To generalize the intended target to other relatable targets, this assay endpoint is annotated to the kinase intended target family, where the subfamily is receptor tyrosine kinase.
Binding assays used specific radioligands (tritiated, iodinated) with non-radioactive competitive displacement ligands in agonist or antagonist protocols (as indicated) and various reference compounds and inhibitors to titrate specific binding to receptors and transporters. Most enzyme assays (CYPs, kinases, phosphatases, proteases, HDACs) used recombinant protein and specific substrates (fluorescence mostly, some colorimetric and radioactive) and inhibitors, followed by a biochemical separation of substrate and product. All assays for the biochemical HTS were initially run in duplicate at a single concentration (10 uM for CYP450 assays and 25 uM for all others). Assay-chemical combinations meeting a pre-defined threshold (e.g., 30% inhibition and other criteria defined below) were then run in singleton concentration-response format with maximum concentration of 20 uM for CYPs and 50 uM for all others. Each assay was run with positive and negative controls, and concurrent controls on every plate. The follow-up (secondary) screen tested active chemical-pairs in concentration series, as well as a few additional assays not tested in the primary screen, some selected negative inactives, and several cases re-run in the concentration series for confirmatory purposes.

Compound | outcome
CC=C(C)C(C)=O | inactive
C=CC(=O)OCCCCCCCC(C)C | inactive
CC1=C(O)C(=O)C(C)O1 (configuration not stated) | inactive
CC(C)CO | inactive
CC(=O)OC(C)c1ccccc1 (configuration not stated) | inactive
CC(=O)CC(=O)Nc1ccccc1C | inactive
CC=C(C)C=CC=C(C)C | inactive
C=C(C)OC(C)=O | inactive
C=CC(=O)OCC(C)OCC(C)OCC(C)OC(=O)C=C (configuration not stated) | inactive
CCCCOCCOCCOC(C)=O | inactive
COC(OC)(C(=O)c1ccccc1)c1ccccc1 | inactive
Nc1ncnc2nc[nH]c12 | inactive
CCOc1ccc(NC(N)=O)cc1 | inactive
CC/C=C\CCOC(=O)c1ccccc1O | inactive
CCCCCC1=CCCC1=O | inactive
O=C(Oc1ccccc1)c1ccccc1C(=O)Oc1ccccc1 | inactive
Nc1cccc(N)n1 | inactive
